# Measured values from the supplement of paper PMC8728848.
# The sample as a whole holds a higher share of the strongest signals than the screen did.
# Experiments:
# Assay in all cases: glycan array binding signal (z-score within array); higher = stronger binding
# Conditions in all cases: glycan notation: IUPAC condensed, linker removed
# [1] = molecular target: Fuc(a1-2)Gal(b1-3)GlcNAc(b1-3)[Gal(b1-4)GlcNAc(b1-6)]Gal(b1-4)Glc
# Method in brief: (§1)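 Glycan array data were curated from 3228 arrays in the Consortium for Functional Glycomics database and kept only where the protein sequence was available. Glycan names were converted to IUPAC-condensed notation, and columns mapping to the same glycan were averaged. The binding signal is a within-array Z-score, averaged across arrays of the same protein sequence at different concentrations or buffers and across linkers. Negative Z-scores can be read as non-binding.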
# [2] = molecular target: Fuc(a1-2)Gal(b1-3)[Fuc(a1-4)]GlcNAc(b1-3)[Fuc(a1-3)[Gal(b1-4)]GlcNAc(b1-6)]Gal(b1-4)Glc
# Method in brief: as §1
# [3] = molecular target: Fuc(a1-2)Gal(b1-4)GlcNAc(b1-2)Man(a1-3)[Fuc(a1-2)Gal(b1-4)GlcNAc(b1-2)Man(a1-6)]Man(b1-4)GlcNAc(b1-4)GlcNAc
# Method in brief: as §1
# [4] = molecular target: Fuc(a1-2)Gal(b1-4)GlcNAc(b1-2)[Fuc(a1-2)Gal(b1-4)GlcNAc(b1-4)]Man(a1-3)[Fuc(a1-2)Gal(b1-4)GlcNAc(b1-2)Man(a1-6)]Man(b1-4)GlcNAc(b1-4)GlcNAc
# Method in brief: as §1
# [5] = molecular target: Fuc(a1-2)[Gal(a1-3)]Gal(b1-3)GlcNAc(b1-2)Man(a1-3)[Fuc(a1-2)[Gal(a1-3)]Gal(b1-3)GlcNAc(b1-2)Man(a1-6)]Man(b1-4)GlcNAc(b1-4)GlcNAc
# Method in brief: as §1
# [6] = molecular target: Fuc(a1-2)[Gal(a1-3)]Gal(b1-3)GlcNAc(b1-2)Man(a1-3)[Fuc(a1-2)[Gal(a1-3)]Gal(b1-3)GlcNAc(b1-2)Man(a1-6)]Man(b1-4)GlcNAc(b1-4)[Fuc(a1-6)]GlcNAc
# Method in brief: as §1
# [7] = molecular target: Fuc(a1-2)[Gal(a1-3)]Gal(b1-4)GlcNAc
# Method in brief: as §1
# [8] = molecular target: Fuc(a1-2)[Gal(a1-4)]Gal(b1-4)GlcNAc
# Method in brief: as §1
# [9] = molecular target: Fuc(a1-2)[GalNAc(a1-3)]Gal(b1-3)GlcNAc
# Method in brief: as §1
# [10] = molecular target: Fuc(a1-2)[GalNAc(a1-3)]Gal(b1-3)GlcNAc(b1-3)GalNAc
# Method in brief: as §1
# [11] = molecular target: Fuc(a1-2)[GalNAc(a1-3)]Gal(b1-4)GlcNAc(b1-3)Gal(b1-4)GlcNAc
# Method in brief: as §1
# [12] = molecular target: Fuc(a1-3)[Gal(b1-4)]GlcNAc(b1-2)Man(a1-3)[Fuc(a1-3)[Gal(b1-4)]GlcNAc(b1-2)Man(a1-6)]Man(b1-4)GlcNAc(b1-4)GlcNAc
# Method in brief: as §1
# [13] = molecular target: Fuc(a1-3)[Gal(b1-4)]GlcNAc(b1-2)Man(a1-3)[Fuc(a1-3)[Gal(b1-4)]GlcNAc(b1-2)Man(a1-6)]Man(b1-4)GlcNAc(b1-4)[Fuc(a1-6)]GlcNAc
# Method in brief: as §1
# [14] = molecular target: Gal(a1-3)Gal(b1-4)[Fuc(a1-3)]GlcNAc
# Method in brief: as §1
# [15] = molecular target: Gal(a1-4)Gal(b1-3)GlcNAc(b1-2)Man(a1-3)[Gal(a1-4)Gal(b1-3)GlcNAc(b1-2)Man(a1-6)]Man(b1-4)GlcNAc(b1-4)GlcNAc
# Method in brief: as §1
# [16] = molecular target: Gal(a1-4)Gal(b1-4)GlcNAc(b1-3)Gal(b1-4)Glc
# Method in brief: as §1
# Gal(b1-2)Gal = molecular target: Gal(b1-2)Gal
# Method in brief: as §1
# [17] = molecular target: Gal(b1-4)GlcNAc(b1-2)Man(a1-3)[Gal(b1-4)GlcNAc(b1-2)][GlcNAc(b1-4)]Man(b1-4)GlcNAc(b1-4)GlcNAc
# Method in brief: as §1
# [18] = molecular target: Gal(b1-4)GlcNAc(b1-3)Gal(b1-4)Glc
# Method in brief: as §1
# [19] = molecular target: Gal(b1-4)GlcNAc(b1-3)Gal(b1-4)[Fuc(a1-3)]GlcNAc(b1-3)Gal(b1-4)[Fuc(a1-3)]GlcNAc
# Method in brief: as §1
# Gal3S(b1-4)Glc = molecular target: Gal3S(b1-4)Glc
# Method in brief: as §1
# [20] = molecular target: GalNAc(a1-3)GalNAc(b1-3)Gal(a1-4)Gal(b1-4)Glc
# Method in brief: as §1
# [21] = molecular target: GalNAc(b1-3)Gal(a1-6)Gal(b1-4)Glc
# Method in brief: as §1
# GalNAc(b1-6)GalNAc = molecular target: GalNAc(b1-6)GalNAc
# Method in brief: as §1
# [22] = molecular target: Glc(a1-4)Glc(a1-4)Glc(a1-4)Glc
# Method in brief: as §1
# [23] = molecular target: GlcNAc(a1-4)Gal(b1-4)GlcNAc(b1-3)Gal(b1-4)GlcNAc
# Method in brief: as §1
# GlcNAc(b1-4)GlcNAc = molecular target: GlcNAc(b1-4)GlcNAc
# Method in brief: as §1
# [24] = molecular target: GlcNAc(b1-4)GlcNAc(b1-4)GlcNAc(b1-4)GlcNAc(b1-4)GlcNAc
# Method in brief: as §1
# Kdn(a2-3)Gal(b1-4)GlcNAc = molecular target: Kdn(a2-3)Gal(b1-4)GlcNAc
# Method in brief: as §1
# [25] = molecular target: Kdn(a2-3)Gal(b1-4)[Fuc(a1-3)]GlcNAc
# Method in brief: as §1
# [26] = molecular target: Man(a1-2)Man(a1-3)[Man(a1-2)Man(a1-6)]Man
# Method in brief: as §1
# [27] = molecular target: Man(a1-2)Man(a1-6)[Man(a1-3)]Man(a1-6)[Man(a1-2)Man(a1-2)Man(a1-3)]Man
# Method in brief: as §1
# Man(a1-3)[Man(a1-6)]Man = molecular target: Man(a1-3)[Man(a1-6)]Man
# Method in brief: as §1
# [28] = molecular target: Man(a1-3)[Man(a1-6)]Man(a1-6)[Man(a1-3)]Man
# Method in brief: as §1
# Neu5Ac(a2-3)Gal = molecular target: Neu5Ac(a2-3)Gal
# Method in brief: as §1
# [29] = molecular target: Neu5Ac(a2-3)Gal6S(b1-4)GlcNAc
# Method in brief: as §1
# [30] = molecular target: Neu5Ac(a2-6)GlcNAc(b1-4)GlcNAc
# Method in brief: as §1
# [31] = molecular target: Neu5Ac(a2-8)Neu5Ac(a2-8)Neu5Ac
# Method in brief: as §1
# [32] = molecular target: Neu5Ac(a2-8)Neu5Ac(a2-8)Neu5Ac(a2-3)Gal(b1-4)Glc
# Method in brief: as §1
# [33] = molecular target: Neu5Ac9Ac(a2-3)Gal(b1-3)GlcNAc
# Method in brief: as §1
# [34] = molecular target: Neu5Gc(b2-6)Gal(b1-4)GlcNAc
# Method in brief: as §1
binder,measurement,setting,value
"PGP3 (Chlamydia trachomatis), P0CE18 (protein) MGNSGFYLYNTQNCVFADNIKVGQMTEPLKDQQIILGTTSTPVAAKMTASDGISLTVSNNPSTNASITIGLDAEKAYQLILEKLGDQILGGIADTIVDSTVQDILDKITTDPSLGLLKAFNNFPITNKIQCNGLFTPRNIETLLGGTEIGKFTVTPKSSGSMFLVSADIIASRMEGGVVLALVREGDSKPYAISYGYSSGVPNLCSLRTRIINTGLTPTTYSLRVGGLESGVVWVNALSNGNDILGITNTSNVSFLEVIPQTNA",glycan array binding signal (z-score),[1],0.289
same,glycan array binding signal (z-score),[2],-0.443
same,glycan array binding signal (z-score),[3],-0.053
same,glycan array binding signal (z-score),[4],2.62
same,glycan array binding signal (z-score),[5],5.67
same,glycan array binding signal (z-score),[6],0.251
same,glycan array binding signal (z-score),[7],-1.17
same,glycan array binding signal (z-score),[8],-0.649
same,glycan array binding signal (z-score),[9],0.499
same,glycan array binding signal (z-score),[10],2.46
same,glycan array binding signal (z-score),[11],0.028
same,glycan array binding signal (z-score),[12],2.78
same,glycan array binding signal (z-score),[13],-0.169
same,glycan array binding signal (z-score),[14],-0.404
same,glycan array binding signal (z-score),[15],3.06
same,glycan array binding signal (z-score),[16],-0.099
same,glycan array binding signal (z-score),Gal(b1-2)Gal,0.34
same,glycan array binding signal (z-score),[17],1.19
same,glycan array binding signal (z-score),[18],-0.67
same,glycan array binding signal (z-score),[19],0.322
same,glycan array binding signal (z-score),Gal3S(b1-4)Glc,-0.636
same,glycan array binding signal (z-score),[20],1.04
same,glycan array binding signal (z-score),[21],2.89
same,glycan array binding signal (z-score),GalNAc(b1-6)GalNAc,0.114
same,glycan array binding signal (z-score),[22],0.478
same,glycan array binding signal (z-score),[23],1.53
same,glycan array binding signal (z-score),GlcNAc(b1-4)GlcNAc,0.682
same,glycan array binding signal (z-score),[24],1.18
same,glycan array binding signal (z-score),Kdn(a2-3)Gal(b1-4)GlcNAc,1.53
same,glycan array binding signal (z-score),[25],0.816
same,glycan array binding signal (z-score),[26],0.09
same,glycan array binding signal (z-score),[27],0.585
same,glycan array binding signal (z-score),Man(a1-3)[Man(a1-6)]Man,-0.232
same,glycan array binding signal (z-score),[28],0.157
same,glycan array binding signal (z-score),Neu5Ac(a2-3)Gal,0.478
same,glycan array binding signal (z-score),[29],2.5
same,glycan array binding signal (z-score),[30],-1.37
same,glycan array binding signal (z-score),[31],1.11
same,glycan array binding signal (z-score),[32],2.79
same,glycan array binding signal (z-score),[33],2.73
same,glycan array binding signal (z-score),[34],-1.1
